Assay results published in PubChem BioAssay AID602393 (Broad Institute, 2012).
Hit rate of the full screen: of about 350,000 compounds, about 7,000 (2%) were called active. Rule as the data show it: active = activation above about 40%; inconclusive = no clear call, values can overlap the other calls; inactive = below that. Many of the other results were omitted from the sample, so actives are more common in it than they were.

Assay: raisers of Bmi1 knock-in reporter signal – mouse ES cells, Bmi1 luciferase knock-in, single point, esBAF inhibitor project, primary screen (AID 602393);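 also: 0% = median of the plate's neutral control wells and 100% = double that signal; a rise in the Bmi1 reporter signal indicates esBAF inhibition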
Settings: 24 h, at 12.5 µM, active compounds read high, 100% = twice the neutral-well signal

SMILES	reporter increase
N#C[C@H]1[C@@H](c2ccc(C3=CCCCC3)cc2)[C@@H](CO)N1C(=O)Cc1ccncc1	2.63% (inactive)
C[C@@H]1CCCCO[C@H](CN(C)S(=O)(=O)c2cccs2)[C@H](C)CN([C@@H](C)CO)C(=O)c2cc(NC(=O)Nc3ccc4c(c3)OCO4)ccc2O1	3.42% (inactive)
Cc1ccc(S(=O)(=O)NCC(=O)Nc2ccc3c(c2)OCCO3)cc1	-6.84% (inactive)
CC(=O)N[C@@H]1C=C[C@H](CC(=O)NCC2CCCCC2)O[C@H]1CO	4.99% (inactive)
COc1ccc(S(=O)(=O)N(C)C[C@@H]2Oc3ncc(C#Cc4ccc(F)cc4)cc3C(=O)N([C@H](C)CO)C[C@@H]2C)cc1	3.53% (inactive)
CC(C)CC#Cc1cnc2c(c1)C(=O)N([C@@H](C)CO)C[C@H](C)[C@@H](CN(C)Cc1ccccc1C(=O)O)O2	-9.83% (inactive)
O=C(NCc1ccccc1)c1cccc(NC(=O)C2CCCCC2)c1	-4.78% (inactive)
CNC(=O)c1sc(NCc2ccccc2OC)nc1C	10% (inactive)
CC(C)NC(=O)N(C)C[C@@H]1Oc2ncc(C#CC3CC3)cc2C(=O)N([C@@H](C)CO)C[C@H]1C	5.43% (inactive)
Cn1c(SCc2c(F)cccc2Cl)nnc1-c1cnccn1	59% (active)
C[C@H]1CN([C@@H](C)CO)C(=O)c2cc(N(C)C)ccc2O[C@@H]1CN(C)C(=O)Nc1ccc2c(c1)OCO2	0.253% (inactive)
CO[C@H]1CN(C)C(=O)c2cc(NC(C)=O)ccc2OC[C@H](C)N(C(=O)C2CC2)C[C@H]1C	-2.16% (inactive)
Cc1noc(C)c1S(=O)(=O)N(C)C[C@H]1OCCCC[C@@H](C)Oc2ccc(NC(=O)c3ccccc3)cc2C(=O)N([C@@H](C)CO)C[C@H]1C	5.48% (inactive)
CCCOC(=O)c1[nH]c2c(c1C)C(=O)CC(c1cccs1)C2 (stereo not given)	-12.1% (inactive)
CC(C)c1ccc(C(=O)NCCCc2ccccc2)cc1	55.1% (active)
CCCNC(=O)N1C[C@@H](C)[C@@H](OC)CN(C)C(=O)c2ccc(NC(=O)CCC)cc2OC[C@H]1C	-1.55% (inactive)
Cc1ccccc1Nc1nc(-c2cccnc2)cs1	71.3% (active)
CN(C)C(=O)CCc1ccc2c3c([nH]c2c1)[C@]1(CCc2ccccc2)[C@@H](C(=O)N2CCCCC2)C[C@H](CC(=O)NCCC2=CCCCC2)C(=O)N1CC3	67.9% (active)
Cc1ccc(Cc2c(-c3ccccc3)nc3ccc(Cl)cn23)cc1	21% (inactive)
COc1ccc2c(Cl)c(C(=O)NCc3ccco3)sc2c1	35.4% (inactive)

SMILES	reporter increase
Cc1ccc(S(=O)(=O)N2C[C@H](O)COC[C@@H]3O[C@@H](CC(=O)NCC4CCCCC4)CC[C@H]32)cc1	-0.379% (inactive)
Cc1occc1C(=O)Nc1cccc(Cn2cccn2)c1	10.4% (inactive)
COc1cccc(-c2cnc3c(c2)C(=O)N([C@H](C)CO)C[C@H](C)[C@H](CN(C)C(=O)NC(C)C)O3)c1	-3.06% (inactive)
N#CC(=C1CCCC1)c1nc(-c2ccc(Cl)cc2)cs1	58.5% (active)
COc1ccc(S(=O)(=O)Nc2ccc3c(c2)CC(=O)N([C@@H](C)CO)C[C@@H](C)[C@H](CN(C)S(=O)(=O)c2ccccc2)O3)cc1	4.43% (inactive)
O=C(NCCc1cccc(F)c1)C1CCCN(c2nc3ccccc3s2)C1 (stereo not given)	3.83% (inactive)
COc1ccc(CNC(=O)c2ccc3oc(C(C)C)nc3c2)cc1	47.5% (active)
CO[C@@H]1CN(C)C(=O)c2cc(NC(=O)C3CCC3)ccc2OC[C@H](C)N(Cc2ccccn2)C[C@H]1C	1.86% (inactive)
CC(C)(C)n1nc2c(c1NC(=O)c1cc3ccccc3o1)CSC2	-2.69% (inactive)
O=C(O)C[C@@H]1C[C@@H]2c3cc(NC(=O)Nc4ccccc4)ccc3O[C@@H]2[C@H](CO)O1	2.21% (inactive)
Cc1ccc(-c2nc3ccc(Cl)cn3c2Cc2ccccc2)cc1	44.1% (active)
CC(C)(C)OC(=O)N1CCC(C(=O)Nc2cccc(C(=O)NCCc3ccccc3)c2)CC1	24.1% (inactive)
Cc1ccc(S(=O)(=O)NCC[C@H]2CC[C@@H](NC(=O)C3CCOCC3)[C@@H](CO)O2)cc1	-2.84% (inactive)
O=C(Nc1cccc(Cl)c1Cl)c1ccccc1NC(=O)C1CC=CCC1C(=O)O (stereo not given)	5.49% (inactive)
COCC(=O)NC[C@@H]1[C@@H](c2ccc(C3=CCCC3)cc2)[C@@H](CO)N1C(C)=O	2.64% (inactive)
Cc1ccc(CNC(=O)C(=O)c2cn(CC(=O)N3CCOCC3)c3ccccc23)cc1	20.4% (inactive)
CCNC(=O)C[C@@H]1CC[C@H]2[C@@H](COC[C@@H](O)CN2C(=O)c2cc(Cl)cc(Cl)c2)O1	-3.54% (inactive)
CCCCOC(=O)c1[nH]c(C)c(C(=O)OC)c1C	78.5% (active)
CCc1c(C)nc2cc(C)[nH]n2c1=O	-4.73% (inactive)
COc1ccc(C(C)(O)c2nc(-c3ccc(C)c(C)c3)cs2)cc1 (stereo not given)	-1.35% (inactive)
